ALOX12 inhib = 12-hLO (ALOX12) enzyme inhibition; purified 12-hLO, xylenol orange hydroperoxide absorbance; Potency, µM (highest dose often 57.1 µM), inactives show top-dose activity change, negative = inhibition, actives largely listed as inhibitors; P18054; 150,000 tested, 0.12% active; also: potency is read from the fitted curve at half-maximal effect; nearly all actives have a fitted effect of over 55% in size
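150 nM 12hLO, 25 mM Hepes pH 7.0 + 0.01% Triton X-100; cpd preinc 15 min RT; 40 uM arachidonic acid, 30 min RT; Fe-XO 30 min; A573/A405 ratio as read-out.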
IMPase Li inh = IMPase inhibition in cells with lithium potentiation; AID 1457; CHO-M1 cells, IP1 TR-FRET (IP-One), carbachol + lithium; 210,000 tested, 0.35% active; Potency, µM (series often up to 59.4 µM), inactives show at the top dose activity, negative = IMPase inhibition, actives largely listed as inhibitors;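 also: IP1 builds up when IMPase is blocked and the TR-FRET signal falls; potency is read from the fitted curve at half-maximal effect; plate controls were basal vehicle for no effect and high inhibitor control for full effect; nearly all actives have a fitted effect of over 50% in size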
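Steps: plate 2000 CHO-M1 cells per well and culture 16–30 h; add compound and lithium; incubate 30 min, 37C; add d2-IP1 tracer and Eu cryptate anti-IP1 antibody in lysis buffer; read after 10 min at room temperature.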
PNC assembly inh = perinucleolar compartment assembly inhibition; 140,000 tested, 3.1% active; PC3M PTB-GFP, PNC prevalence imaging, 16 h; active compounds read low; activity change (PNC), negative = inhibition, % at 10 µM;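 active = readout at or below -70, meaning at least 70% loss of cells showing the perinucleolar compartment, a nuclear body marking cancer cells; inconclusive = readout between -30 and a set limit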;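 also: plate controls were DMSO wells for no effect and camptothecin positive control wells for full effect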
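Compounds are pinned in duplicate onto adhered PC3M cells stably expressing GFP-tagged PTB and incubated 16 h at 37 C. Cells are then fixed, nuclei stained with Hoechst, and PNC-positive cells counted.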
HPGD block = inhibitors of human 15-hydroxyprostaglandin dehydrogenase (HPGD); P15428; purified HPGD, NADH fluorescence kinetic, PGE2 substrate; Potency, µM, for inactives: at the top dose activity change, negative = inhibition, hits mostly inhibitors; 150,000 tested, 4.3% active; AID 894; active = well fitted inhibition curve with a large enough effect, not every such curve was filed as active; inconclusive = small, poorly fitted or top-dose-only effect, or another doubt; inactive = no such curve, though single readings can be large or run the other way; also: potency is read from the fitted curve at half-maximal effect
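20 nM HPGD preincubated 15 min at room temperature with compound in 50 mM Tris-HCl pH 8, 0.01% Tween 20. Started with 1 mM NAD+ and 30 uM prostaglandin E2; NADH fluorescence (360/450 nm) read 5 times over 30-s intervals, last minus first.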
ALDH1A1 inh = ALDH1A1 (human) enzyme inhibition; P00352; Purified ALDH1A1, NADH fluorescence, propionaldehyde substrate; Potency, µM (titrated, usually from 75.3 µM), without a hit: at the top dose activity, negative = inhibition, usual class: inhibitors; 220,000 tested, 7.3% active; active = well fitted inhibition curve with a large enough effect, not every such curve was filed as active; inconclusive = small, poorly fitted or top-dose-only effect, or another doubt; inactive = no such curve, though single readings can be large or run the other way;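 also: potency is read from the fitted curve at half-maximal effect; plate controls were no enzyme wells and a reference inhibitor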
Target sequence (P00352 whole entry, looked up): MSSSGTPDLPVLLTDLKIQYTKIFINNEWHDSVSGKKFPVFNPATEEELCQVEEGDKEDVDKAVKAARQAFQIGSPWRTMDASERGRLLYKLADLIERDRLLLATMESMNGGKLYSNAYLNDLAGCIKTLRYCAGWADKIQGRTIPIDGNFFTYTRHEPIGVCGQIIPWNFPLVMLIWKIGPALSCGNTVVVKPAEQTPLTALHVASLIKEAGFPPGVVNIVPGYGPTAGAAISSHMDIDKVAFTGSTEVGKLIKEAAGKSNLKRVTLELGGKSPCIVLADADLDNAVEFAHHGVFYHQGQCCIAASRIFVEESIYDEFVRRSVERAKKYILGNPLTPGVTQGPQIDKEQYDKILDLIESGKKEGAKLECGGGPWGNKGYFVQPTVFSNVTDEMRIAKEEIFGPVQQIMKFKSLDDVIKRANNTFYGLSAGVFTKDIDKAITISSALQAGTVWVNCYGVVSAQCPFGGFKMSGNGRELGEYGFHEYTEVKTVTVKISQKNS
IMPase inh = cell-permeable inhibitors of inositol monophosphatase (IMPase); P97697; CHO-M1 cells, IP1 accumulation, HTRF TR-FRET ratio; inhibition (IP1 accumulation), % at 46.1 µM; 120,000 tested, under 10 active; AID 901; active = well fitted curve in the direction sought with a large enough effect in the signal ratio, not every such curve was filed as active; inconclusive = small, poorly fitted or top-dose-only effect, or a change in a side signal; inactive = no such curve, though single readings can be large or run the other way; the % refers to the signal ratio;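 also: cells stimulated with carbachol in lithium chloride buffer; plate controls were DMSO basal wells for no effect and reference inhibitor wells for full effect; higher means more IMPase inhibition seen as more IP1 and lower FRET ratio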
Target sequence (P97697 whole entry, looked up): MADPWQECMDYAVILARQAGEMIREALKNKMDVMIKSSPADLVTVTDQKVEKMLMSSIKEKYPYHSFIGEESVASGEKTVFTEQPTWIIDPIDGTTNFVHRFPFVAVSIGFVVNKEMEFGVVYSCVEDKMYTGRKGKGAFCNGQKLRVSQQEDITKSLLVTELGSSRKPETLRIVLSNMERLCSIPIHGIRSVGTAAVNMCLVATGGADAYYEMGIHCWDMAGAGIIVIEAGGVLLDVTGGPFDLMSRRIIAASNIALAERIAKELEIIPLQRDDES
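Measured: the HTRF emission ratio (665/620 nm) plus the 620 nm donor channel, each fitted to the Hill equation to give AC50. Cells were CHO-M1 given compounds up to 46 uM and a 30 min carbachol stimulation at 37C.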
Starred values were filed as active, the others as inactive; ? = inconclusive; · = no result given; [ ] = dose if it differs, or a comment. In the library only some 11% were active in any assay of this set; here they are far more common. Unless noted, calls follow the shape of the dose curve; as a rule, active = well fitted curve in the direction sought with a large enough effect; inconclusive = small, poorly fitted or top-dose-only effect, or another doubt; inactive = no such curve, though single readings can be large; an effect the other way counts as inactive or inconclusive. Unless noted, % is scaled to controls: 0 for no effect and ±100 for the full control effect.

SMILES	ALOX12 inhib	IMPase Li inh	PNC assembly inh	HPGD block	ALDH1A1 inh	IMPase inh
COC(=O)[C@@]1(Cc2ccccc2)C=C[C@@H](C)N1C(=O)c1ccccc1	-0.9%	6.9%	·	-24.3%	39.8µM*	·
O=C(OCn1ncc(Cl)c(Cl)c1=O)c1ccc(C(F)(F)F)cc1	0.5%	-3.5%[38.3 µM]	6.2	-8.0%	3.55µM*	0.0
COc1ccc(Oc2ncc3nc(-c4ccc(F)cc4)c(=O)n(C[C@H]4CCCO4)c3n2)cc1	·	10.7%	·	·	-7.9%	·
CCOC(=O)C1CCN(Cc2ccc(F)c(F)c2)CC1	-7.0%	27.1%[38.3 µM]	-101.1*	-3.0%	?	-1.6
COC(=O)CSC1=C(C#N)C(c2ccc(C)o2)CC(=O)N1 (stereo unspecified)	·	2.1%	·	·	-3.5%	·
COCC(C)NC(=O)c1noc2c1CCc1cc(OC)ccc1-2 (stereo unspecified)	4.9%	23.3%[38.3 µM]	0.9	-13.1%	-10.3%	1.9
CC(C)(C)C1CCc2c(sc(NC(=O)c3ccco3)c2C(=O)Nc2ccccc2Cl)C1 (stereo unspecified)	·	·	·	·	·	-1.9
Cc1nc(NC(=O)c2oc3ccccc3c2C)sc1C(=O)N(C)C	1.5%	4.7%	9.5	31.6µM*	-10.2%	-3.1
COc1cccc(-c2cc(C(=O)N3CCCc4ccccc43)no2)c1	-0.9%	32.6%[38.3 µM]	32.1	-9.7%	?	9.2
O=S(=O)(c1ccc(Cl)c(Cl)c1)c1snnc1-c1ccccc1	-5.8%	49.9%[38.3 µM]	-5.7	-16.6%	-6.3%	2.9
CCC1=C2CC[C@H]3C(=O)N(CC)C(=O)[C@H]3[C@H]2[C@@]2(Cc3ccccc3)C(=O)N(CCOC)C(=O)N2C1=O	2.1%	-7.2%	·	1.0%	-2.2%	·
CCOC(=O)c1c(C)nc2sc(C(N)=O)c(N)c2c1-c1ccc(OC)cc1	-0.9%	-9.3%[38.3 µM]	40.9	-10.7%	6.3%	-0.2
COCCCNC(=O)CC(C)c1ccccc1 (stereo unspecified)	3.0%	4.9%	-3.1	15.8µM*	21.2%	·
O=C(Cc1cccc2ccccc12)Nc1ccc(-c2cc3ccccc3oc2=O)cc1	1.3%	-16.8%[38.3 µM]	-82.9*	?	?	3.2[1.84 µM]
CCCC(c1nnnn1C(C)(C)CC)N(Cc1ccco1)Cc1cc2ccc(OC)cc2[nH]c1=O (stereo unspecified)	-27.4%	41.0%[38.3 µM]	-27.5	-20.7%	31.6µM*	12.0
COc1ccc(C2C3=C(CCCC3=O)Nc3nc(SCc4ccc(C(=O)O)cc4)nn32)cc1OC (stereo unspecified)	-1.3%	-3.4%[38.3 µM]	51.4	?	?	?
COC(=O)C1CCN(C(=O)C(C)Oc2ccc(Cl)cc2Cl)CC1 (stereo unspecified)	-13.3%	47.5%[38.3 µM]	-86.7*	-26.5%	?	-0.9
Cc1ccc(CNC(=O)[C@H]2C[C@@H]2[C@H](NP(=O)(c2ccccc2)c2ccccc2)c2ccccc2)c(F)c1F	-0.1%	12.3%	·	-7.9%	-5.0%	·
O=C(Cc1ccccc1)NCCSCc1ccc(Cl)cc1	-6.5%	1.3%[38.3 µM]	-6.7	31.6µM*	?	5.1
COc1ccc(NC(=S)NC(=O)c2ccccc2Cl)cc1	·	-5.4%	·	·	12.6µM*	·
c1ccc(-n2nnnc2SCc2cccc3nsnc23)cc1	-4.6%	-2.6%[38.3 µM]	-9.8	?	14.1µM*	-3.3
C/C(=N\Nc1cccc(C(F)(F)F)c1)c1ccc(O)cc1	·	3.0%	·	·	20µM*	·
CC[C@]1(O)C[C@H]2CN(CCc3c([nH]c4ccccc34)[C@](C(=O)OC)(c3cc4c(cc3OC)N(C=O)[C@H]3[C@@](O)(C(=O)OC)[C@H](OC(C)=O)[C@@]5(CC)C=CCN6CC[C@]43[C@H]65)C2)C1	-4.7%	·	·	·	·	2.1
CN1CCN(c2ncc3nc(-c4ccccc4)c(=O)n(C4CC4)c3n2)CC1	·	-1.2%	·	·	?	·
O=C(Cc1ccc(S(=O)(=O)N2CCCC2)s1)Nc1nc2c(s1)CCCC2	-6.4%	14.3%[38.3 µM]	-17.4	-22.4%	10µM*	9.1
SMILES	ALOX12 inhib	IMPase Li inh	PNC assembly inh	HPGD block	ALDH1A1 inh	IMPase inh
O=C1C2ON(c3ccccc3)C(c3ccncc3)C2C(=O)N1c1ccc(Br)cc1 (stereo unspecified)	-1.7%	·	14.3	·	?	9.1
CCC1CCCCN1C(=O)CSc1nnc(-c2ccc(OC)c(OC)c2)o1 (stereo unspecified)	·	·	·	·	·	7.2
CC1CCN(C(=O)CSc2nc3[nH]ncc3c(=O)[nH]2)CC1	-5.6%	-3.0%	?	-16.6%	11.2µM*	-5.1
NCCn1oc(=O)[nH]c1=O	·	-6.6%	·	·	4.8%	·
COc1ccc(Cc2nnc(NC(=O)C3CCCO3)s2)cc1 (stereo unspecified)	-5.3%	11.6%[38.3 µM]	-123.3*	-17.7%	?	5.9
CCS(=O)(=O)NCCc1cc2c(OC)ccc(OC)c2[nH]c1=O	-1.7%	3.5%	-100.0*	-22.1%	?	2.1
Cc1ccc(C(=O)NCCSC(C)(C)C)cc1	-1.1%	-6.5%[38.3 µM]	15.5	-22.8%	5.8%	-0.2
COCCN(C(=O)C1CCCC1)c1c(N)n(Cc2ccccc2)c(=O)[nH]c1=O	·	-10.2%	·	·	15.3%	·
COc1cc(-c2nnc(SCC(=O)c3ccc(C)cc3)o2)cc(OC)c1OC	1.3%	16.7%	?	-5.9%	28.2µM*	8.6
CC1(C)CC(=O)C=C(N2CCN(C3=CC(=O)CC(C)(C)C3)CC2)C1	-7.1%	-4.0%[38.3 µM]	?	-10.9%	20µM*	2.6
Cc1cc(C)cc(OCC(=O)OCC(=O)NCc2ccco2)c1	-1.5%	0.3%[38.3 µM]	10.8	-5.8%	35.5µM*	8.4
CC(=O)OCC(=O)[C@@]1(O)[C@H](C)C[C@@H]2[C@H]3CCC4=CC(=O)C=C[C@]4(C)[C@]3(F)[C@@H](O)C[C@@]21C	-2.0%[25.6 µM]	18.3%	·	0.5%	-1.8%[20.9 µM]	4.0[20.6 µM]
CCCCCCc1ccc(-c2ccc(C#N)cc2)cc1	-1.0%	9.5%	·	-11.9%	8.0%	·
NS(=O)(=O)c1ccc(CCNC(=O)/C=C/c2ccc([N+](=O)[O-])cc2)cc1	·	1.4%	·	·	-15.8%	·
CN1CCN(C(c2cccnc2)c2ccc3cccnc3c2O)CC1 (stereo unspecified)	1.58µM*	55.3%[38.3 µM]	?	-29.2%	1.89µM*	10.8
COc1cccc(NC(=O)CSc2nnc(-c3ccc(C)cc3)o2)c1	-4.4%	?	26.3	-14.5%	12.7%	-2.5
Cc1cc(C)n(-c2nc3ccccc3nc2Nc2ccc(Cl)cc2Cl)n1	·	·	·	·	·	4.2
Cn1cnnc1Sc1ccc(C(=O)NCCC23CC4CC(CC(C4)C2)C3)cc1[N+](=O)[O-]	-28.2%	19.2%	-6.2	-4.7%	2.82µM*	-6.6
Clc1ccc(-c2nnc(CSc3nnc(-c4cccs4)n3Cc3ccccc3)o2)cc1	-2.6%	18.2%	-10.7	-8.5%	-2.7%	·
O=C(CSc1nc2ccccc2s1)Nc1cc(S(=O)(=O)N2CCOCC2)ccc1O	-11.4%	1.4%	-4.5	12.6µM*	1.0%	6.6
COc1cccc(C(C(=O)NCC2CCCO2)N(CC2CCCO2)C(=O)CN2C(=O)c3ccccc3S2(=O)=O)c1 (stereo unspecified)	·	9.7%	·	·	14.1µM*	·
C=CCOc1cccc(C2C(C(=O)c3ccco3)=C(O)C(=O)N2CCN(CC)CC)c1 (stereo unspecified)	5.3%	-26.7%[38.3 µM]	-133.8*	-9.5%	-6.5%	-6.9
O=C(CN1CCOCC1)N1CCN(c2nnc(-c3ccccc3)c3ccccc23)CC1	0.8%	22.1%[38.3 µM]	-11.8	2.2%	12.6µM*	-2.3

Assay outcomes as filed in PubChem BioAssay.
